Data on 40 molecules can be found in PubChem BioAssay (Tox21).

Results filed as inconclusive are left out. Entries that show only a call come without a potency. Unmarked numbers belong to inactive results. The source made the active and inactive calls. Calls follow the shape of the dose curve; as a rule, active = well fitted cell-killing curve with a large enough effect in the repeat runs; inconclusive = weak or mixed curves; inactive = flat fitted curve, though single readings scatter.

A short description of this test: qHTS assay to identify small molecule antagonists of the estrogen receptor beta (ER-beta) signaling pathway - cell viability counter screen (AID 1259382). Also: nearly all actives have a fitted effect of over 55% in size. Particulars: ER-beta-UAS-bla HEK293T viability, CellTiter-Glo luminescence, 16 h; series mostly up to 92.4 µM. From the text:
U.S. Tox21 Program National Center for Advancing Translational Sciences [NCATS] NIH Chemical Genomics Center [NCGC] U.S. Environmental Protection Agency [EPA] National Institutes of Environmental Health Sciences [NIEHS] National Toxicology Program [NTP] U.S. Food and Drug Administration [FDA] Tox21 Assay Overview: Estrogen receptor (ER), a nuclear hormone receptor, plays an important role in development, metabolic homeostasis and reproduction. Two subtypes of ER, ER-alpha and ER-beta, have similar expression patterns with some uniqueness in both types. Endocrine disrupting chemicals (EDCs) and their interactions with steroid hormone receptors like ER causes disruption of normal endocrine function. To identify the compounds that inhibit ER signaling, an ER-beta-UAS-bla GripTite cell line (Life Technologies, Madison, WI, USA) containing a beta-lactamase reporter gene under the control of an UAS response element was used to screen Tox21 10K compound library. The cytotoxicity of the Tox21 compound library against the ER-beta-bla cell line was tested in parallel by measuring the cell viability using CellTiter-Glo assay in the same wells.
Tox21 Assay Protocol Summary: ER-beta-UAS-bla HEK293T cells were dispensed at 2,000 cells/4 uL of assay medium containing 2% charcoal stripped FBS per well into black wall/clear-bottom 1536-well plates using a Multidrop Combi (ThermoFisher Scientific, Waltham, MA) dispenser. After the assay plates were incubated at a 37C and 5% CO2 for 6 hr, 23 nL of compounds dissolved in DMSO, positive controls or DMSO only was transferred to the assay plate by a Pintool station (Kalypsys, San Diego, CA), followed by addition of 1 uL (1nM as final concentration) of 17-beta-estradiol (E2) in assay medium using a Flying Reagent Dispenser (FRD, Aurora Discovery, San Diego, CA). The plates were incubated at 37C and 5% CO2 for 16 hr. Then 1 uL of LiveBLAzer B/G FRET substrate was added using a Flying Reagent Dispenser, the plates were incubated at room temperature for 2 hours, and fluorescence intensity was measured by an Envision plate reader (PerkinElmer, Shelton, CT). For cell viability readout that measures cytotoxicity, 4 uL/well of CellTiter-Glo reagent was added into the assay plates using a FRD. After 30 min incubation at room temperature, the luminescence intensity in the plates was measured using a ViewLux (PerkinElmer) plate reader.
A general note: In qHTS, concentration-response curves come from the screen itself.
Consider `N=c1ccn2c(n1)O[C@H]1[C@H](O)[C@@H](CO)O[C@H]12`, for which the Potency entry is “inactive”.

Turning to `C/C(=C(\CCOP(=O)(O)O)SC(=O)c1ccccc1)N(C=O)Cc1cnc(C)nc1N`, the activity change, negative = cytotoxicity is 2.09% [at 8.39 µM]. As to `CCCCCCCCCCO[C@@H]1O[C@H](CO)[C@@H](O)[C@H](O)[C@H]1O`, the Potency entry was “inactive”. Still for that read-out and setting: to `CC(=O)NO` belongs “inactive”; to `CCOc1ccc(O)cc1`, “inactive”. `Nc1ccc([N+](=O)[O-])c(C(F)(F)F)c1`: the Potency result was “inactive”. For `Cc1c(N)cccc1[N+](=O)[O-]`, the Potency result was “inactive”. As to `CC(C)(CO)[N+](=O)[O-]`, the Potency entry is “inactive”. For the molecule `COC(C)(C)CCO`, the Potency entry was “inactive”. The same measure, in the same setting: to `CCC(C)c1cc(C(C)(C)C)c(O)c(C(C)(C)C)c1` (stereo not given) belongs “inactive”; to `CN1CCC(N(Cc2cccs2)c2ccccc2)CC1`, “inactive”. Still for that read-out and setting: to `O=C(NCCO[N+](=O)[O-])c1cccnc1` belongs “inactive”. Regarding `NCC(=O)O`, the activity change, negative = cytotoxicity was -1.05% [at 19 µM]. For `CC(=O)[O][Al]`, the Potency entry was “inactive”. The same measure, in the same setting: with `CC(C)Nc1ccc(NC(C)C)c2c1C(=O)c1ccccc1C2=O` the entry was “inactive”. Consider `CCC(Cl)CCC(Cl)C(Cl)CC(Cl)C(Cl)C(Cl)CCl` (stereo not given), for which the Potency entry is “inactive”. On the same count and under the same terms, to `CN(C)CCN(Cc1ccsc1)c1ccccn1` belongs “inactive”; to `CN1CCN(C(c2ccccc2)c2ccccc2)CC1`, “inactive”. On the same count and under the same terms, to `C=C(C)C(=O)OCCO` belongs “inactive”; to `CCC(C)O` (stereo not given), “inactive”; to `CCC(CC)Nc1ccc(C)c(C)c1`, “inactive”. Same read-out and setting: to `ClCCOCCOCCCl` belongs “inactive”; to `CC(CC=O)c1ccccc1` (stereo not given), “inactive”; to `CCCCCC[C@@H](O)C/C=C\CCCCCCCC(=O)OC`, “inactive”. Take `CC(COCCO)OCCO` (stereo not given): the Potency entry was “inactive”. For `O=C1OC(CN2CCOCC2)CN1/N=C/c1ccc([N+](=O)[O-])o1` (stereo not given), the Potency entry was “inactive”. Still for that read-out and setting: with `CCCCNc1ccc(C(=O)OCCOCCOCCOCCOCCOCCOCCOCCOCCOC)cc1` the entry was “inactive”. For `O=C1[C@H]2CCCC[C@H]2C(=O)N1CCCCN1CCN(c2nsc3ccccc23)CC1`, the Potency result is “inactive”.

For the molecule `C1CCCNCCC1`, the Potency entry is “inactive”. The same measure, in the same setting: with `CC(C)=CCC/C(C)=C/CC/C(C)=C/CO` the entry was “inactive”; with `CC(=O)c1cccc([N+](=O)[O-])c1`, “inactive”; with `Cc1nn(C)c(Oc2ccccc2)c1/C=N/OCc1ccc(C(=O)OC(C)(C)C)cc1`, “inactive”.

As to `C=CCOc1ccccc1OCC(O)CNC(C)C` (stereo not given), the Potency result was “inactive”. Still for that read-out and setting: with `CC(C)(O)c1ccc(CNC(=O)c2cccnc2Oc2ccc(F)cc2)cc1` the entry was “inactive”; with `C=CC(=O)OCCOCCOCCOCCOC(=O)C=C`, “inactive”; with `O=[N+]([O-])c1cccc(S(=O)(=O)O)c1`, “inactive”.

`CCOC(=O)C(=O)CCc1ccccc1`: the Potency entry is “inactive”.

`O=P(O)(OCc1ccccc1)OCc1ccccc1`: the Potency entry was “inactive”. Consider `CC/C=C\CCOC(=O)CC`, for which the Potency result was “inactive”. As to `O=C(O)C1(C(=O)O)CCC1.[NH2-].[NH2-].[Pt+2]`, the Potency entry was “inactive”.
